Assay results taken from the supplement of paper PMC11732987, “Enantioselective OTUD7B fragment discovery through chemoproteomics screening and high-throughput optimisation” (Communications Chemistry, 2025).

Legend:
Test in all cases: log2 ratio of Biotin-Ahx-Ub-VS probe labelling (fragment/DMSO); higher = less target engagement (more negative = stronger competition), active = hit call of the paper (q ≤ 0.05, log2 ratio ≤ -1)
Conditions in all cases: compound concentration: 200 uM; treatment time: 3 h
USP34 = USP34 (UniProt Q70CQ2)
Sequence of USP34 (Q70CQ2 whole entry, the tested form may be a part): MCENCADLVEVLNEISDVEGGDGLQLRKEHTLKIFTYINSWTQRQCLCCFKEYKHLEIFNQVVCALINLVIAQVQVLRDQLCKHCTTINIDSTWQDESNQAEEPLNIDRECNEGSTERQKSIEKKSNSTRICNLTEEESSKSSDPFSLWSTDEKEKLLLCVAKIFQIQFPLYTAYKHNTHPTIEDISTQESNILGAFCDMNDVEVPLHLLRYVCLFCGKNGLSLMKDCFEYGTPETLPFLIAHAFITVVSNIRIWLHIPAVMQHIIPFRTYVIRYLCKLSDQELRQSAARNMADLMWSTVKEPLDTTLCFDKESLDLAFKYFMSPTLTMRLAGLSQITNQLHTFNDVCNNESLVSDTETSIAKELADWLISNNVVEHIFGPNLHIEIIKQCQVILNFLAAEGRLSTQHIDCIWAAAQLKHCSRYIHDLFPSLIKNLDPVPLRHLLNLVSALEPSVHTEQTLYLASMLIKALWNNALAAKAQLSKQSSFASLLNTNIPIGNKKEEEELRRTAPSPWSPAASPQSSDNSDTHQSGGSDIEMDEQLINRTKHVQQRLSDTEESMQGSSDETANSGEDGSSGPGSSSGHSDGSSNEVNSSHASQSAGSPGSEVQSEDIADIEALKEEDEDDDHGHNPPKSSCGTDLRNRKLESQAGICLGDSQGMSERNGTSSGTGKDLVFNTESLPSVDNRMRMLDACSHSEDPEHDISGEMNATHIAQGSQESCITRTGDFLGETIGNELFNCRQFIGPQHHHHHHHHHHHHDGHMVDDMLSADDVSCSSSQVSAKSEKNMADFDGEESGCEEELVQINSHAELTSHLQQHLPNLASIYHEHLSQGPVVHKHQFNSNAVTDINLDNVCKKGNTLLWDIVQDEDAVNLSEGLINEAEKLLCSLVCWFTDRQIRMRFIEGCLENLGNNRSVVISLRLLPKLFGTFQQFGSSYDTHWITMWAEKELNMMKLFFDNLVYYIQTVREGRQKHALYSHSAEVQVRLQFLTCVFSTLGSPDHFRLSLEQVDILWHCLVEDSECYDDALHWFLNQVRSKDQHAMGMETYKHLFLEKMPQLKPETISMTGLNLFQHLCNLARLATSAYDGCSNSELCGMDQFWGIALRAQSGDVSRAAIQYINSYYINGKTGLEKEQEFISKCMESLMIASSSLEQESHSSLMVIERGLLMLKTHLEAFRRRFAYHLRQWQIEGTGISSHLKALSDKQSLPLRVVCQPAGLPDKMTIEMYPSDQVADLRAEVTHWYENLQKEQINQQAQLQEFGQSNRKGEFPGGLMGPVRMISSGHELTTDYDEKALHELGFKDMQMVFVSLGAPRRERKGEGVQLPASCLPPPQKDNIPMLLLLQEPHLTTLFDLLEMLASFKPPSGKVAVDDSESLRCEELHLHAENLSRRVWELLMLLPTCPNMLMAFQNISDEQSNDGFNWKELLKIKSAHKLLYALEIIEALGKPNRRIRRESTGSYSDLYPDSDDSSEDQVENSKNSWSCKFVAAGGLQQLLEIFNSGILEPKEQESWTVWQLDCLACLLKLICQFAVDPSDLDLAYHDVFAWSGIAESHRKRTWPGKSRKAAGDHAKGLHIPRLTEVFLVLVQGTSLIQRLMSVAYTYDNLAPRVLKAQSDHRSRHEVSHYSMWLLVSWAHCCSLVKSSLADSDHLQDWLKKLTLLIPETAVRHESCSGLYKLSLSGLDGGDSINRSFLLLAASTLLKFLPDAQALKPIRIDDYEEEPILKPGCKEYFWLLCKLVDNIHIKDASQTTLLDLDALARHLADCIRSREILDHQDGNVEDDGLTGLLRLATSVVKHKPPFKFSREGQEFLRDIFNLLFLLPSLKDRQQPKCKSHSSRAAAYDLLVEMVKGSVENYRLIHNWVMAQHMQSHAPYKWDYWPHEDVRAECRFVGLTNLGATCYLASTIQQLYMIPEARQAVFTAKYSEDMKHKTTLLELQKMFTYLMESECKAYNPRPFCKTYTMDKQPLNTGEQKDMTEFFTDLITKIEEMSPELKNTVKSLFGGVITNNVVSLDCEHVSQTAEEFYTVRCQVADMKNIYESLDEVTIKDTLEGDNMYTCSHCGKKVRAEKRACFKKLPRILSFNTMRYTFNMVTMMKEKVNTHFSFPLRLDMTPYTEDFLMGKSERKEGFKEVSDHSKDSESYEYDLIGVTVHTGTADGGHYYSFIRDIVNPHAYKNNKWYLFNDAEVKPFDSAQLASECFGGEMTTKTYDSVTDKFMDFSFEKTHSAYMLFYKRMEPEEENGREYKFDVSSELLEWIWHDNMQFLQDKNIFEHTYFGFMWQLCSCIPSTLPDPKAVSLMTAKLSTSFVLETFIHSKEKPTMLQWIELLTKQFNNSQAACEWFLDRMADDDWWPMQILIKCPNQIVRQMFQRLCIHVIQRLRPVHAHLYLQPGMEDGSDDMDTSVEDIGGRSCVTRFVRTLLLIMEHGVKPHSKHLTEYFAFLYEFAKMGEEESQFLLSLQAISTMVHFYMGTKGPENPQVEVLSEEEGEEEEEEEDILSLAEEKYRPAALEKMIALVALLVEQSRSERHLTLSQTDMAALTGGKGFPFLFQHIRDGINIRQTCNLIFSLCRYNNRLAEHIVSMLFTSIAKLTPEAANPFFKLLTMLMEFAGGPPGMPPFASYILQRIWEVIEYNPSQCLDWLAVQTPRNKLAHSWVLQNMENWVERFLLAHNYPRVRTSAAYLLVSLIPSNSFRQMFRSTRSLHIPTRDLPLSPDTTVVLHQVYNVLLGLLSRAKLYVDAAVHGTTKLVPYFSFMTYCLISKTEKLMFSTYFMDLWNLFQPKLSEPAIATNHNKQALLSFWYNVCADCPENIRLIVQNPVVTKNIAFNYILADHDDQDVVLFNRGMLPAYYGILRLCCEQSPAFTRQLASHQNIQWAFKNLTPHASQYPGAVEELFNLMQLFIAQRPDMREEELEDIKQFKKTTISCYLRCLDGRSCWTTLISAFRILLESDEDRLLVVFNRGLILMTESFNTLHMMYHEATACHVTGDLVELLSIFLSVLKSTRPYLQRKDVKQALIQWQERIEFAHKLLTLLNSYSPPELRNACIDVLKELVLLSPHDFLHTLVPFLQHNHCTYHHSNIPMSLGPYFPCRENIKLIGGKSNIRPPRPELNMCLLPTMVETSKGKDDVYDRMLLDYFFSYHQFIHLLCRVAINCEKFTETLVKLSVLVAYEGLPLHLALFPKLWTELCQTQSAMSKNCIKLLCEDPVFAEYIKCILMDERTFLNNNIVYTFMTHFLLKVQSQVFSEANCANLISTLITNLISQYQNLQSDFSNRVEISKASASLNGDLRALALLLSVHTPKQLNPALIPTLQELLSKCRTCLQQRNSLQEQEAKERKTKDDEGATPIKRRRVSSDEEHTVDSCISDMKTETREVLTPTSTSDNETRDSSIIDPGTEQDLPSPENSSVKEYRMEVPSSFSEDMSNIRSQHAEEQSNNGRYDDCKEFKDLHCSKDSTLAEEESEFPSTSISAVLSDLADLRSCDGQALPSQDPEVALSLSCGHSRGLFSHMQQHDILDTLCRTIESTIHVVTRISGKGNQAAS
How it was run: (§1)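 HEK293T lysate in Tris/CHAPS/IGEPAL buffer with protease inhibitors (495 µg per sample) was given fragment at 200 µM or vehicle for 3 h, in triplicate. It then received Biotin-Ahx-Ub-VS at 0.5 µM final for 1 h. Labelled DUBs were NeutrAvidin-enriched, digested with LysC and trypsin, and run by diaPASEF LC-MS/MS. Values are average log2 fragment/vehicle ratios by unpaired t-test on global-median-normalised Spectronaut quantities of proteins with ≥2 unique peptides.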

USP36 = target: T1, USP36 (UniProt Q9P275)
T1 sequence (whole entry): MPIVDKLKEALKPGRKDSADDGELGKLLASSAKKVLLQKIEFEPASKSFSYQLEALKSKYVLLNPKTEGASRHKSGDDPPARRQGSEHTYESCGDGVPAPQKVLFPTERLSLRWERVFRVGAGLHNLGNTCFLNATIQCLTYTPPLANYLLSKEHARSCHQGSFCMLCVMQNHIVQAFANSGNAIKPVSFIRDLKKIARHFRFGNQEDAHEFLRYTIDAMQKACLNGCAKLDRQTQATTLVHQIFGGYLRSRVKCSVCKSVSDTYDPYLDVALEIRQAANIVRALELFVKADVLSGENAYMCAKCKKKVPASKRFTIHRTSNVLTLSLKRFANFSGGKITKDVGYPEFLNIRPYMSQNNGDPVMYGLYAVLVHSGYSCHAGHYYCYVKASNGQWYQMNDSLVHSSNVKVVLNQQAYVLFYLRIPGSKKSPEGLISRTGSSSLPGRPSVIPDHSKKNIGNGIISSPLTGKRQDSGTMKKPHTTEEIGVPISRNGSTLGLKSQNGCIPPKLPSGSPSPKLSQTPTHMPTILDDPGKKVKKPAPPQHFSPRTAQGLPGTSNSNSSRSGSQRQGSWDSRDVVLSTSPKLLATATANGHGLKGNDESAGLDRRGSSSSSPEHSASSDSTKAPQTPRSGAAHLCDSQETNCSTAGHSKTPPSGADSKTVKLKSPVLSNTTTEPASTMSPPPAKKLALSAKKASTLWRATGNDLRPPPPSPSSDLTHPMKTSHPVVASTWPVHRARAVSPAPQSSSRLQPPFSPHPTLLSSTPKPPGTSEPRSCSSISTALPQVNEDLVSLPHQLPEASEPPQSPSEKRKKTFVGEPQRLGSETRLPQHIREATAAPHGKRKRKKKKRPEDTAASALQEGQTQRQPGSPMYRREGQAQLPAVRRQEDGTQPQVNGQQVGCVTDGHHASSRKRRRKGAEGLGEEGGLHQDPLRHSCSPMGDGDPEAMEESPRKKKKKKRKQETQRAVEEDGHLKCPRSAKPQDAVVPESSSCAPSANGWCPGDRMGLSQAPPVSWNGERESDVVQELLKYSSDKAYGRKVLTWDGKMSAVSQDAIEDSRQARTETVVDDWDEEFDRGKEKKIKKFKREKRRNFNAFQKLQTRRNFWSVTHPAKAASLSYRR
How it was run: as §1

USP38 = target: T2, USP38 (UniProt Q8NB14)
T2 sequence (whole entry): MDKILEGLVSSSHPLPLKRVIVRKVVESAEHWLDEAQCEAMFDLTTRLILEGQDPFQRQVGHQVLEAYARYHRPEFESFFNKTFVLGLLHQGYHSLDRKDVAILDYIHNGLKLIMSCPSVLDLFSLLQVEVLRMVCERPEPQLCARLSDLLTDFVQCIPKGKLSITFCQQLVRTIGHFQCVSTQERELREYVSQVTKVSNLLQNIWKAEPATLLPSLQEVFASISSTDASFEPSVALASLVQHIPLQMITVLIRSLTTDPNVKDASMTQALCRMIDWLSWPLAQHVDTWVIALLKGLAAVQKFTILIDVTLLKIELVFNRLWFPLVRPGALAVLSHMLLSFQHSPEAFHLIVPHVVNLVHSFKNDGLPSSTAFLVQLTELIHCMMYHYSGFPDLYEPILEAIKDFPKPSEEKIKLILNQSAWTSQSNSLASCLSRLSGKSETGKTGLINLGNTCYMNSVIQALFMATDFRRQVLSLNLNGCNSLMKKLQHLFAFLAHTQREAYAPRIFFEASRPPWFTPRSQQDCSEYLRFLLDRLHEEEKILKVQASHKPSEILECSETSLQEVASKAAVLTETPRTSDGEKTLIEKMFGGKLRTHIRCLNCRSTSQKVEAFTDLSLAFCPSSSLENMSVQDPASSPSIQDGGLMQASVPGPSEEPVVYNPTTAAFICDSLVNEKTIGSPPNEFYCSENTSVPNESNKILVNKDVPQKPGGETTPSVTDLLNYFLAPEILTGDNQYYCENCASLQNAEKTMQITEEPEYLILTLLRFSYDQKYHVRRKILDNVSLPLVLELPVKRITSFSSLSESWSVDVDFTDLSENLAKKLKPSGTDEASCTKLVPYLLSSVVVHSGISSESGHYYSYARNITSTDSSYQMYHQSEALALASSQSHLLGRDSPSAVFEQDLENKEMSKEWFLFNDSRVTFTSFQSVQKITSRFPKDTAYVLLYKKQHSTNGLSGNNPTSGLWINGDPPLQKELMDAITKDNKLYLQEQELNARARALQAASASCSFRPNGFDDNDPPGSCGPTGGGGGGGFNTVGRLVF
How it was run: as §1

USP39 = target: T3, USP39 (UniProt Q53GS9)
T3 sequence (whole entry): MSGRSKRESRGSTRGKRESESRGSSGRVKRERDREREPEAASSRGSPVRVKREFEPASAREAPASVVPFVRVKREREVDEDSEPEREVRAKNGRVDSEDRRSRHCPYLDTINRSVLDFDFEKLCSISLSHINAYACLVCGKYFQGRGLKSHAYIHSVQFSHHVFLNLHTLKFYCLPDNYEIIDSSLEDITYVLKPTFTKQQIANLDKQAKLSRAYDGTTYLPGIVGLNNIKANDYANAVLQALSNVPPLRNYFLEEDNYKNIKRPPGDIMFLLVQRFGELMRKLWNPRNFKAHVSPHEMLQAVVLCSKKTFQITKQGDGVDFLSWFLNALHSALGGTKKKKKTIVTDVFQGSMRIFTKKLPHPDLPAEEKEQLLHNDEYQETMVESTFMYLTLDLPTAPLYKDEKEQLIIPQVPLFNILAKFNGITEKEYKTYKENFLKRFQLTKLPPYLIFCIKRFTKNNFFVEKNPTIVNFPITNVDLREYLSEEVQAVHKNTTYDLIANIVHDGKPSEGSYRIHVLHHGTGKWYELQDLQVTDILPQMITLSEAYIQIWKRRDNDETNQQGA
How it was run: as §1

USP4 = target: T4, USP4 (UniProt Q13107)
T4 sequence (whole entry): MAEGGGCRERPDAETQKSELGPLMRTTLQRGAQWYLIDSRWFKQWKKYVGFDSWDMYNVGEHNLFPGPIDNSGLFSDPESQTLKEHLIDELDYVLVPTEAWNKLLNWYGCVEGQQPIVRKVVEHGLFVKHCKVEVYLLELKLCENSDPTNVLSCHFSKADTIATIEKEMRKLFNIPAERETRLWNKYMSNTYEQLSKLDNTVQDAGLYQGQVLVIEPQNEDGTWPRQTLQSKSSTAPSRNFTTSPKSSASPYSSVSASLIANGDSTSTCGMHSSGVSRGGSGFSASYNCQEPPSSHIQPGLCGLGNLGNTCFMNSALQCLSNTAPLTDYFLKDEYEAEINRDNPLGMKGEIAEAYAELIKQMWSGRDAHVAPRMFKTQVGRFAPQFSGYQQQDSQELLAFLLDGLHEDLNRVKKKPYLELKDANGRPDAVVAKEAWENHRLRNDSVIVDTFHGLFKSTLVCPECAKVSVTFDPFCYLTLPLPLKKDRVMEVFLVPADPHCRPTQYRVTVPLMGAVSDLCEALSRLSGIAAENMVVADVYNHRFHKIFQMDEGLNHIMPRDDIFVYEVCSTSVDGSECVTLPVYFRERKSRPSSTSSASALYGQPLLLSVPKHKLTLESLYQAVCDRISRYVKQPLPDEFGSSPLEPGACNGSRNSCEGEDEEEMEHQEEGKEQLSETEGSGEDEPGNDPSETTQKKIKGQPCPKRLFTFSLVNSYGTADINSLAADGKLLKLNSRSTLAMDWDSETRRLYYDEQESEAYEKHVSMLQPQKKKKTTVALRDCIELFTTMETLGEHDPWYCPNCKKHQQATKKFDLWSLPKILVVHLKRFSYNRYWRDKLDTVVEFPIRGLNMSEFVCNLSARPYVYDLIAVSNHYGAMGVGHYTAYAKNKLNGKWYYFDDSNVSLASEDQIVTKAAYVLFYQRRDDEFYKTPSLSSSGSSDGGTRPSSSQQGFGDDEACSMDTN
How it was run: as §1

Measured: log2 ratio of Biotin-Ahx-Ub-VS probe labelling

CNC(=O)C1CCN(C(=O)CCl)CC1
inactive: USP34 -0.0658 | USP36 -0.083 | USP38 0.119 | USP39 0.229 | USP4 -0.146
